Sampled rows, rich in hits. Any-hit rate of the full collection: about 3.5%.
TEAD-YAP block – TEAD-YAP interaction inhibition, primary screen, TEAD-YAP interaction inhibitor project, luminescence, HEK-TIYL cells; inhibition, % at 9.12 µM; TEAD-Gal4/YAP UAS-luciferase luminescence; 640,000 tested, 1.4% active; in the data active means inhibition above about 32%
MITF primary – MITF inhibitors, primary screen, biochemical, AlphaScreen, human; Microphthalmia-associated transcription factor (Homo sapiens), O75030; AlphaScreen MITF homodimerization, bead proximity signal; inhibition, % at 2.6 µM; 650,000 tested, 0.91% active; in the data active means inhibition above about 50%
GPR151 activ – activators of human GPR151, primary screen, cell-based, PathHunter beta-arrestin, luminescence; 650,000 tested, 1% active; PathHunter beta-arrestin GPR151 cells; activation, % at 11.2 µM; in the data active means activation above about 4.9%
Target sequence (Q8TDV0 whole entry, looked up): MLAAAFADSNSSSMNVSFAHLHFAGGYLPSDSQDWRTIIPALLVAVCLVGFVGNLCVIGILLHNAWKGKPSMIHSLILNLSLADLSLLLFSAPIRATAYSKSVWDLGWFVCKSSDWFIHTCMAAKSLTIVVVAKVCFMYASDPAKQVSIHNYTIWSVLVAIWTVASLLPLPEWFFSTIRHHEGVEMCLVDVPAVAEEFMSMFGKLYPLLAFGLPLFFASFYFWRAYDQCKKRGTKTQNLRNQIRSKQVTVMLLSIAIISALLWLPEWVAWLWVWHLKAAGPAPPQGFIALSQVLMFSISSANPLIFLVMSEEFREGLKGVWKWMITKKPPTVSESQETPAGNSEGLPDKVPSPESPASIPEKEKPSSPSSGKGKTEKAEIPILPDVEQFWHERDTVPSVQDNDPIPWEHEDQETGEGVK
FBW7 activator – FBW7 E3 ligase activators, primary screen, biochemical, AlphaScreen, human; AID 1259310, 2017; F-box/WD repeat-containing protein 7 (Homo sapiens), Q969H0; AlphaScreen FBW7–phospho-cyclin E peptide binding, activator screen; 650,000 tested, 0.13% active; normalized activity (activation), % at 26.1 µM; in the data active means normalized activity above about 1.9%;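 further: purified mutant Fbw7 with reduced substrate affinity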
A number is an active result; n = inactive; ! = repeats disagree.

SMILES	TEAD-YAP block	MITF primary	GPR151 activ	FBW7 activator
CC(C)(C)NC(=O)Cn1c(=O)[nH]c2ccsc2c1=O	n	n	n	n
O=[N+]([O-])c1ccc(NCCO)c(NS(=O)(=O)c2ccc3c(c2)OCCO3)c1	n	n	n	n
COc1cc(C(=O)/C=C/c2ccc(F)cc2)ccc1O	66	n	n	n
c1cc(-n2cnc3c(Nc4ccc5c(c4)OCO5)nc(NCCN4CCOCC4)nc32)cs1	44.5	n	n	n
Cc1cc(NC(=O)c2ccccc2)ccc1O	73	n	n	n
CCOC(=O)c1ccc(NC(=S)N2CCN(C(=O)OCC)CC2)cc1	n	n	n	n
COc1cc(S(=O)(=O)Nc2cc(OC)c(Cl)cc2OC)ccc1Cl	50	n	n	n
CN(C)c1ccc(/C=N\NC(=O)c2cc(N)ccc2O)cc1	n	64	n	n
O=S(=O)(Nc1ccc(Cc2ccncc2)cc1)c1ccc(Cl)cc1	38	n	n	n
COc1cccc(C2CC(=O)N3C(=C2C#N)SCC3(O)c2cccc(OC)c2)c1 (stereo not given)	51.0	n	n	n
CCc1ccccc1NC(=O)CSc1nc2nc(C)c(Cc3ccc(F)cc3Cl)c(C)n2n1	n	n	n	n
COc1cccc(C(c2sc3ncnn3c2O)N2CCN(c3ccccc3)CC2)c1 (stereo not given)	n	n	n	n
CCn1c(=NC(=O)c2ccc(S(=O)(=O)N(C)C)cc2)sc2cc([N+](=O)[O-])ccc21	n	n	n	n
c1ccc(-n2cnc3c(NC4CC4)nc(Nc4nccc5ccccc45)nc32)cc1	43	n	n	n
COc1ccc(C(=O)NNC(=O)c2ccccn2)cc1	94	n	n	n
CN(C)c1ccc(/C=C2\N=C(c3ccccc3F)OC2=O)cc1	n	n	n	n
COc1ccc(CCNc2nc(NCCN3CCOCC3)nc3c2ncn3-c2ccsc2)cc1	n	n	n	n
O=C(Nc1ccc2c(c1)OC(F)(F)O2)c1ccc(Cl)c([N+](=O)[O-])c1	34	n	n	n
CCOC(=O)c1[nH]c2c([N+](=O)[O-])cc(OC)cc2c1-c1ccccc1	n	n	n	n
O=C(N/N=C/c1cc2c3c(c1O)CCCN3CCC2)c1ccncc1	75	66	n	n
CCC1(C)Cc2c(sc3nc(SCC(=O)O)[nH]c(=O)c23)CO1 (stereo not given)	n	n	n	n
O=C(CNC(=S)N(Cc1ccccc1F)C1CCCCC1)NC1CCCC1	n	n	n	n
Clc1nc(NC2CC2)c2ncn(-c3ccsc3)c2n1	n	n	n	n
CCN1C(=O)C2C(c3ccc(O)c(OC)c3)NC(C)(C(=O)OC)C2C1=O (stereo not given)	45	n	n	n
O=C(Cc1n[nH]c(=O)c2ccccc12)N/N=C/c1ccc(-c2ccc([N+](=O)[O-])cc2)o1	n	n	n	n
SMILES	TEAD-YAP block	MITF primary	GPR151 activ	FBW7 activator
Cc1ccc(S(=O)(=O)N2CCN(c3ccc(C(N)=O)cc3[N+](=O)[O-])CC2)cc1	37	n	n	n
Cn1c(COc2ccc(Cl)cc2)nnc1SCC(=O)NC(C)(C)C	n	n	n	n
Cc1ccc(-c2cnn(-c3ccc(C(=O)O)cc3)c2)cc1	42	n	n	n
COc1ccccc1CN1CCNC(=O)C1CC(=O)NCc1ccc(F)cc1 (stereo not given)	n	n	n	n
CNC(=O)c1ccccc1Nc1cc(NC(=O)Cc2ccccc2)ncc1C(F)(F)F	72	n	n	n
Oc1cccc(-c2cnn3c(NCC4CC4)ccnc23)c1	98	n	n	n
c1cc2c(cc1Nc1nc(N3CCOCC3)nc(N3CCOCC3)n1)OCO2	n	n	n	n
CCc1nn(CC(=O)NC2CCC(C)CC2)c(=O)c2cc3sc(C)cc3n12 (stereo not given)	n	n	n	n
Cc1sc2ncnc(SCc3cc(=O)oc4cc(O)c(O)cc34)c2c1C	n	64	n	n
COCCN1C(=O)C(=O)/C(=C(\O)c2ccccc2)C1c1ccc(Cl)cc1 (stereo not given)	n	n	n	n
Cc1ccccc1NC(=O)C(=O)/C=C(\O)c1ccccc1	n	n	n	n
CN1C(=O)N(C)C2C1NNC(=S)N2C (stereo not given)	61	n	n	n
O=C(Nc1nc2ccccc2s1)c1ccccc1F	87	n	n	n
COc1ccc2c(C)nc(Nc3nc(C)cc(=O)[nH]3)nc2c1	39	n	n	n
CCN(CC)c1nc(NCCN(C(C)C)C(C)C)nc(Nc2ccccc2)n1	n	n	n	n
OCCCNc1cc(-c2ccccn2)nc(-c2ccccn2)n1	n	115	n	n
COc1ccc(/C=N\Nc2ncccc2[N+](=O)[O-])c(OC)c1	41.0	n	n	n
CC(O)CNC(=O)c1cnc2sccn2c1=O (stereo not given)	n	n	n	n
Cc1ncn(-c2ccc(Nc3ncc4cccc(-c5cn[nH]c5C)c4n3)cc2)n1	45	n	n	n
COC(=O)c1cccc2c1N[C@@H](c1ccc(C(=O)O)cc1)[C@H]1CC=C[C@@H]21	n	58.8	n	n
COc1cc(-c2nc(Nc3ccc(C)cc3)c3ccccc3n2)cc(OC)c1OC	55	n	n	n
CC(=O)Nc1nc2ccccc2n1Cc1ccccc1Cl	33	n	n	n
CC(=O)c1cc2c(cc1NC(=O)c1ccccc1)OCCO2	n	n	n	n
COCCN(Cc1cc2cc(C)cc(C)c2nc1Cl)C(C)=O	n	n	n	n
COc1ccc(C2=NN(C(=O)c3ccco3)C(O)(C(F)(F)F)C2)cc1 (stereo not given)	41	n	n	n
SMILES	TEAD-YAP block	MITF primary	GPR151 activ	FBW7 activator
C=CCc1cc(C)cc(C)c1OCCCN1CCN(C)CC1	n	n	n	n
CNC(=O)c1ccccc1Nc1cc(NC(=O)CCc2ccccc2)ncc1C(F)(F)F	64	n	n	n
COc1ccc(C(=O)Nn2c(C)nc3ccccc3c2=O)cc1	n	n	n	n
O=C(Nn1c(SCC(=O)N2CCN(c3ccccc3)CC2)nc2ccccc2c1=O)c1ccc(F)cc1	n	n	n	n
C/C(=N\NC(=O)CNS(=O)(=O)c1cccc([N+](=O)[O-])c1)C(C)C	n	n	n	n
CCCc1ccc(OCC(=O)c2ccc(O)cc2O)cc1	85	n	n	n
CCC(C)Oc1ccc(/C=C2/NC(=O)N(Cc3ccccc3F)C2=O)cc1OC (stereo not given)	n	n	n	n
Clc1ccc(OCCCN2CCNCC2)c(Br)c1	n	n	n	n
COc1cc2nc(Oc3ccccc3)nc(NCc3cccc(C(F)(F)F)c3)c2cc1OC	47	n	n	n
Cc1cc(C)cc(N(CC(=O)N(C)Cc2ccccc2)S(=O)(=O)c2c(C)noc2C)c1	n	n	n	n

Compound activity: PubChem BioAssay, The Scripps Research Institute Molecular Screening Center
